Measured values as given in the supplement of paper PMC7156485.

system: TDF; test: H1.0 immunofluorescence intensity relative to DMSO (% of DMSO); higher = stronger H1.0 induction, active = 120 or more; conditions: concentration: 10 µM; 24 h
Summary of the method: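 Cell number or H1.0 nuclear intensity appears as percent of the plate control, based on the median of replicates. Measurements came from HCC1569 and TDF cells exposed in triplicate to compounds at 10 µM for 24 h at 37 °C, then imaged in six fields per well at ×10. Positional effects were smoothed out of HCC1569 values.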
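Also: TDF is a line of transformed human dermal fibroblasts of mesenchymal origin.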

| SMILES | H1.0 immunofluorescence intensity |
| --- | --- |
| N#CC(=C1Nc2ccccc2S1)c1ccnc(NCCc2cccnc2)n1 [JNK Inhibitor V] | 108 (inactive) |
| Cc1ccccc1C(C(=O)NC1CCCCC1)N(C(=O)Cn1ccnc1C)c1cccc(F)c1 (stereo not drawn) | 95.3 (inactive) |
| Cc1ccccc1N1C(=O)c2cc(S(N)(=O)=O)c(Cl)cc2NC1C (stereo not drawn) [Metolazone] | 89.8 (inactive) |
| CCOC(=O)[C@H](CCc1ccccc1)N[C@@H](C)C(=O)N1C(=O)N(C)C[C@H]1C(=O)O.Cl | 100 (inactive) |
| CC(C)=CCCC(C)=CCCC(C)=CCCC(C)=CCCC(C)=CCCC(C)=CCCC(C)=CCCC(C)=CCCC(C)=CCO [Solanesol] | 89.9 (inactive) |
| CNCCCC1c2ccccc2C=Cc2ccccc21.Cl [Protriptyline hydrochloride] | 109 (inactive) |
| CCN(CC)CC(=O)Nc1c(C)cccc1C.Cl [Lidocaine hydrochloride] | 89 (inactive) |
| Cc1ccc(NC2=CC(=O)c3sc(C)nc3C2=O)cc1 | 122 (active) |
| O=C(Nc1cccc2c(=O)cc(-c3nn[nH]n3)oc12)c1ccc(OCCCCc2ccccc2)cc1 [Pranlukast] | 101 (inactive) |
| O=c1sn(-c2cccc3ccccc23)c(=O)n1Cc1ccccc1 [4-benzyl-2-(1-naphthyl)-1,2,4-thiadiazolidine-3,5-dione] | 101 (inactive) |
| NC1CONC1=O [L-Cycloserine] | 94.5 (inactive) |
| CCCCCC(O)C=CC=CC=CC(O)CC=CCCCC(=O)O [8(S),15(S)-DIHETE all trans] | 92.4 (inactive) |
| CC(C)C(CO)Nc1nc(Nc2cc(N)cc(Cl)c2)c2ncn(C(C)C)c2n1 (stereo not drawn) | 111 (inactive) |
| CC(N)(Cc1ccc(O)cc1)C(=O)O (racemic) [DL-alpha-Methyl-p-tyrosine] | 114 (inactive) |
| COc1cc(C(O)C(=O)O)ccc1O (racemic) | 89.5 (inactive) |
| COc1ccc(/C=C2\COc3ccc(C)cc3C2=O)cc1O | 126 (active) |
| O=C(C=CC=Cc1ccc2c(c1)OCO2)N1CCCCC1 [Piperine] | 96.8 (inactive) |

| SMILES | H1.0 immunofluorescence intensity |
| --- | --- |
| CC1OC(OC2C(Oc3cc(O)c4c(=O)cc(-c5ccc(O)cc5)oc4c3)OC(CO)C(O)C2O)C(O)C(O)C1O (stereo not drawn) [Rhoifolin] | 88.4 (inactive) |
| COc1cc2c[n+](C)c3c4cc5c(cc4ccc3c2cc1OC)OCO5.[Cl-] | 138 (active) |
| CC1COc2c(N3CCN(C)CC3)c(F)cc3c(=O)c(C(=O)O)cn1c23 (stereo not drawn) [Levofloxacin] | 98.5 (inactive) |
| O=C(Nc1cccc(Nc2nccc(Nc3cccc(C(F)(F)F)c3)n2)c1)C1CC1 [Aurora Kinase Inhibitor III] | 129 (active) |
| Nc1nc(Nc2ccc(S(N)(=O)=O)cc2)nn1C(=S)Nc1c(F)cccc1F [Cdk1/2 Inhibitor III] | 133 (active) |
| Cc1ccc(C(=O)c2cc(O)c(O)c([N+](=O)[O-])c2)cc1 [Tolcapone] | 93.3 (inactive) |
| CCCCCC=CCC=CCC=CCC1OC1CCCC(=O)O (stereo not drawn) [5,6-Epoxyeicosatrienoic acid] | 89.4 (inactive) |
| CN(C)CCOC(C)(c1ccccc1)c1ccccn1.O=C(O)CCC(=O)O (stereo not drawn) [Doxylamine succinate] | 97.5 (inactive) |
| CC1(COc2ccc(CC3SC(=O)NC3=O)cc2)CCCCC1 (stereo not drawn) [Ciglitizone] | 96.5 (inactive) |
| CN(Cc1ccc(C(C)(C)C)cc1)Cc1cccc2ccccc12 [Butenafine] | 104 (inactive) |
| Cc1c(O)cc2c(c1C)OC(C)(CCCC(C)CCCC(C)CCCC(C)C)CC2 [D-γ-Tocopherol] | 98.5 (inactive) |
| COC(=O)C1C(O)CCC2CN3CCc4c([nH]c5ccccc45)C3CC21.Cl (stereo not drawn) [Yohimbine hydrochloride] | 93.8 (inactive) |
| O=S1(=O)CCN(CN2CCS(=O)(=O)NC2)CN1 | 88.2 (inactive) |
| C=C1NC(=O)C2=C(CCSC2)N1 | 95.5 (inactive) |
| Cc1[nH]ccc2c1[nH]c1cc(=O)ccc12.Cl.O.O | 97.1 (inactive) |
| COc1cc(C2c3cc4c(cc3C(OC3OC5COC(C)OC5C(O)C3O)C3COC(=O)C23)OCO4)cc(OC)c1O (stereo not drawn) [Etoposide] | 125 (active) |
